# Laboratory results reported in the supplement of paper PMC12819154, “High-throughput peptide-centric local stability assay extends protein–ligand identification to membrane proteins, tissues and bacteria” (Nature Structural & Molecular Biology, 2025).
# Compound: Nc1ncnc2c1ncn2[C@@H]1O[C@H](COP(=O)(O)OP(=O)(O)OP(=O)(O)O)[C@@H](O)[C@H]1O [adenosine 5'-triphosphate]
# Experiment: log2 fold change of tryptic peptide abundance, ligand vs vehicle (limited proteolysis) (log2 ratio); higher = more trypsin-susceptible (destabilized)
# Details: ligand concentration: 5 mM; sample: E. coli desalted lysate; replicate design: treated before aliquoting
# Experimental: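 HT-PELSA: desalted E. coli K-12 BW25113 lysate (with 12 mM MgCl2) incubated with 5 mM ATP (pH 7) or water for 30 min at 25 C, then a 4 min trypsin pulse at 22 C. Peptides were quantified by DIA-MS (4 replicates). Value is the peptide log2 fold change (treated/control); negative = stabilized. Scale: negative = ligand-stabilized region.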
# 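Also: lysate desalted by size exclusion to strip endogenous ATP, peptide intensities built from DIA-NN precursor signals, and peptides missing any value discarded before comparison.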
row,Target,log2 fold change
1,"UniProt P39407 (peptide sequence: EFFDPLR, peptide start residue: 90)",0.583
2,"UniProt P31548 (peptide sequence: LPGELSGGQR, peptide start residue: 126)",-0.702
3,"UniProt P15031 (peptide sequence: TVFSVEAEIHPEPVSGRPMCLMR, peptide start residue: 233)",1.33
4,"UniProt P09832 (peptide sequence: HVTCAYR, peptide start residue: 313)",0.367
5,"UniProt P25888 (peptide sequence: DLMASAQTGTGK, peptide start residue: 40)",-1.66
6,"UniProt P37773 (peptide sequence: IIAVLEPRSNTMK, peptide start residue: 354)",1.55
7,"UniProt P27830 (peptide sequence: ASSDHLVR, peptide start residue: 172)",-0.668
8,"UniProt P45577 (peptide sequence: VAGEMNLSKTQLR, peptide start residue: 46)",0.623
9,"UniProt P00562 (peptide sequence: ILDEAGLPGELR, peptide start residue: 375)",0.23
10,"UniProt P68398 (peptide sequence: EVPVGAVLVHNNR, peptide start residue: 27)",0.483
11,"UniProt P78061 (peptide sequence: FCHVYHACK, peptide start residue: 441)",-1.83
12,"UniProt P21420 (peptide sequence: HYFSSNDADDGDTTYAR, peptide start residue: 44)",-0.336
13,"UniProt P0A800 (peptide sequence: IGNRFDLVLVAAR, peptide start residue: 13)",-0.922
14,"UniProt P24202 (peptide sequence: LKSRPDAVDLDPK, peptide start residue: 114)",0.712
15,"UniProt P78067 (peptide sequence: WGHAGSDSTHMEDFHNPDGTMR, peptide start residue: 340)",-0.858
16,"UniProt P36929 (peptide sequence: VYDNLKR, peptide start residue: 286)",-1.2

row,Target,log2 fold change
1,"UniProt P77739 (peptide sequence: IGWQLELAAEK, peptide start residue: 152)",-0.651
2,"UniProt P15373 (peptide sequence: SHAVLTTESK, peptide start residue: 7)",-0.194
3,"UniProt P80668 (peptide sequence: TAADHLTR, peptide start residue: 261)",-1.12
4,"UniProt P0ADZ7 (peptide sequence: DFVAAVLPK, peptide start residue: 96)",-0.282
5,"UniProt P32157 (peptide sequence: YPVDVYTGK, peptide start residue: 3)",-0.765
6,"UniProt P23839 (peptide sequence: YLETYFRLPEQFR, peptide start residue: 31)",0.91
7,"UniProt P35340 (peptide sequence: MTLTEIVAKIDTGAEKR, peptide start residue: 186)",1.22
8,"UniProt P37028 (peptide sequence: IVALKPDLVIAWR, peptide start residue: 74)",0.465
9,"UniProt P56258 (peptide sequence: VGCVFATR, peptide start residue: 136)",-0.934
10,"UniProt P00888 (peptide sequence: LLVVCGPCSIHDPETALEYARR, peptide start residue: 55)",0.547
11,"UniProt P0AD57 (peptide sequence: QRAEEEADKAIAALQVLPDTPWR, peptide start residue: 286)",0.56
12,"UniProt P21345 (peptide sequence: EVLGKFDKTADQ, peptide start residue: 426)",-1.41
13,"UniProt P76226 (peptide sequence: IKPLLHQCVR, peptide start residue: 10)",-1.62
14,"UniProt P02358 (peptide sequence: TKHAVTEASPMVK, peptide start residue: 92)",0.374
15,"UniProt P77364 (peptide sequence: IDSQTAGGKAPLGVASVAK, peptide start residue: 295)",-0.814
